Laboratory results taken from ChEMBL document CHEMBL4513216, “Probing the Open Global Health Chemical Diversity Library for Multistage-Active Starting Points for Next-Generation Antimalarials” (ACS Infect Dis, 2020).
Hit rate of the full screen: of about 68,000 compounds, about 2,700 (4%) showed an effect of 50% or more. Only a selection was taken, and strong results are over-represented in it overall.

Tested on: Plasmodium berghei
Test: Screen against P. berghei liver stage (PbLuc), transformed with Luciferase, at 2uM
Type: functional, HepG2
Settings: tested at 2 uM

| SMILES | INHIBITION [%] |
| --- | --- |
| CN1CCN(CC(NCc2ccc(F)c(F)c2)c2ccccc2)CC1 (stereo not given) | 12.57 |
| Cn1nccc1CCNC(=O)[C@H]1CNC[C@H](C(=O)N2CCCC2)C1 | 27.73 |
| c1cncc(COCC2CN(Cc3ccco3)Cc3ccnn3C2)c1 (stereo not given) | 1.22 |
| COc1cc2c(cc1CNCc1ccnc(-n3cccn3)c1)OC(C)C2 (stereo not given) | 17.61 |
| c1cnc(N2CCC(OCCN3CCCCC3)C2)nc1 (stereo not given) | 56.47 |
| O=C(CO)N1CCCC2(CCC(=O)N(CC3CC3)C2)C1 (stereo not given) | 62.38 |
| O=C([C@H]1C[C@H]2OCC[C@H]2N(C(=O)c2cnccn2)C1)N1CCCCO1 | -1.69 |
| Cc1ccc(CN2CCc3[nH]nc(C(=O)N4CCNC(=O)C4)c3C2)s1 | 57.85 |
| Cc1ccc(C(=O)N2CCC(Oc3c(C)cccc3C)CC2)c(=O)[nH]1 | -11.33 |
| CCN(CC)S(=O)(=O)N1C[C@@H](O)[C@H](Oc2cccc(F)c2)C1 | 16.01 |
| C[C@@H]1CN(C(=O)c2cccs2)C[C@]12CCN(CCN(C)C)C2=O | 6.12 |
| N#CC1(NC(=O)COC(=O)Cn2cccn2)CCCC1 | -40.04 |
| CCN1CC2(CCN(CC3COCCO3)CC2)OC1=O (stereo not given) | 65.1 |
| COC(=O)[C@H]1C[C@@H](O)CCN1S(=O)(=O)c1cc(Cl)ccc1OC | 55.18 |
| CC(C)Nc1nc2c(c(NC3CC3)n1)CCN(C1CCOCC1)CC2 | 4.95 |
| O=C1CC(c2ccc(CO)o2)c2cnn(Cc3ccco3)c2N1 (stereo not given) | -1.11 |
| N#CCc1cccc(C(=O)N2CCN(CC(O)c3ccccc3)CC2)c1 (stereo not given) | 29.42 |
| CC(O)c1cccc(OCc2ccon2)c1 (stereo not given) | 46.28 |
| COc1ccc2c(c1)CCCN2Cc1nc2c(cnn2C)c(=O)[nH]1 | -70.71 |
| COCCN1CCN(Cc2cnc(C)nc2)CC1 | 17.8 |
| CN(C)c1ccnc(N2CCC(NCCOc3ccccc3)CC2)n1 | -55.42 |
| Cn1cccc1C(=O)NCc1cn2c(n1)CN(Cc1ccccn1)CC2 | 20.43 |
| CCn1nc(C)c(-c2cncn2Cc2ccccc2CN(C)C)c1C | 17.29 |
| CCC[C@H]1CN(Cc2cc(C#N)n(C)c2C)C[C@@H]1NS(=O)(=O)CC | 35.26 |

| SMILES | INHIBITION [%] |
| --- | --- |
| CC(NC(=O)NCCS(C)(=O)=O)c1ccc2c(c1)CCC(=O)N2 (stereo not given) | 60.13 |
| Cc1ncc(CN2CCN(c3ccc4nncn4n3)C(C)C2)s1 (stereo not given) | 64.71 |
| CC1CCN(C(=O)Cn2cc(I)cn2)CC1 | 66.74 |
| Cc1nc(C(=O)NCCS(=O)(=O)N2CCCC2)cs1 | 3.29 |
| N[C@H]1CN(C(=O)Cc2ccc(Cl)c(Cl)c2)C[C@@H]1C1CC1 | 4.72 |
| CCc1noc(C)c1-c1nc(Cc2cccs2)nn1C1CCN(C)CC1 | 64.9 |
| CSCC(C)(O)CNc1cccc(F)c1C(C)=O (stereo not given) | 8.75 |
| O=C(NCCCc1ccc(F)cc1)c1ccc(N2CCOCC2)cc1 | -26.8 |
| CCC(C)N1C(=O)c2ccc(C(=O)NCCc3c[nH]cn3)cc2C1=O (stereo not given) | 35.09 |
| CN(CCc1cccs1)C(=O)Nc1cccc(S(C)(=O)=O)c1 | -7.16 |
| COC(=O)[C@@H]1Cc2ncn(C)c2CN1S(=O)(=O)c1ccc(C)cc1 | 6.24 |
| COc1ccc(CN2CCC3(CCN(c4cccnc4)C3=O)C2)cc1 (stereo not given) | 0.83 |
| CCC(O)CNc1nccc(-c2ccc(C)nc2C)n1 (stereo not given) | -23.27 |
| CN(C)c1ccc(CN2CCN(c3ccc(C#N)cc3)C(=O)C2)cn1 | -13.81 |
| Cc1ccc(C(C)NCc2c(C(C)C)nn(C)c2N2CCOCC2)o1 (stereo not given) | -41.76 |
| CN(C)C(=O)CS(=O)(=O)Cc1ccn(-c2cccc(F)c2)n1 | -19.29 |
| Cc1cc(F)ccc1S(=O)(=O)N1CCN(C)Cc2ccccc21 | 26.62 |
| CN1CCN(C2COC3(CCN(Cc4ccc(F)cc4)CC3)C2)CC1 (stereo not given) | -0.38 |
| CN(C)S(=O)(=O)N1CC[C@]2(O)CCN(c3cc(C#N)ccn3)C[C@@H]2C1 | 57.68 |
| CN1CCCC1CCNC(=O)c1ccccc1-n1cnc(CN)c1 (stereo not given) | 22.95 |
| OC1(Cn2ccc3ncccc32)CCN(Cc2ccccc2F)CC1 | 22.81 |
| CC[C@@H](C)[C@@H](N)C(=O)Nc1cccc(-c2cnc(NCCO)nc2)c1 | -35.83 |
| Cc1ncsc1CCN(C)C(=O)CN1CCCCCC1=O | 24.36 |
| CNC(=O)[C@@H](c1ccccc1OC)N1CCC[C@H]1C(=O)N1CC[C@@H](O)C1 | 50.91 |

| SMILES | INHIBITION [%] |
| --- | --- |
| CN1CCN(C[C@@H]2CN(C(=O)NCC3CCCCC3)C[C@@H]2CO)CC1 | -26.04 |
| Clc1ccccc1C1CN(CCc2ccncc2)CCO1 (stereo not given) | -35.92 |
| CC(C)(C)c1cc(CNC(=O)c2cc(COc3ccccc3)[nH]n2)[nH]n1 | -103.13 |
| CC(=O)N(C)CC(=O)NC1(c2ccc(Cl)c(Cl)c2)CC1 | 23.45 |
| c1coc(CN2CCC(c3ccc4c(c3)OCO4)CC2)c1 | -8.85 |
| O=C(CN1C=Nc2ccccc2S1(=O)=O)NCC1CC1 | 66.2 |
| COc1cccc(C(=O)N2CCOCC2CN(C)C)c1OC (stereo not given) | 31.55 |
| COc1cc(N2CC[C@@H](O)[C@@H]2Cc2cccnc2)ncn1 | 32.21 |
| CC(=O)NC(Cc1c[nH]c2cc(F)ccc12)C(=O)Nc1nncs1 (stereo not given) | 59.94 |
| CCS(=O)(=O)N1CCC2(CC(=O)N(c3ccccc3C)C2)C1 (stereo not given) | 46.87 |
| COCCNc1nc2c(c(NCC3CCOC3)n1)CCNCC2 (stereo not given) | 58.53 |
| Cc1nc(N2C[C@H]3CNC[C@H]3C2)c2sccc2n1 | 50.98 |
| COC(=O)C1CN(CC(=O)Nc2ccccc2Cl)c2ccccc21 (stereo not given) | 57.34 |
| c1ccc2c(c1)N(CC1CCOC1)CC21CCN(c2cnccn2)CC1 (stereo not given) | -39.01 |
| CCc1n[nH]c(C2CN(C(=O)c3ncoc3CC)CCO2)n1 (stereo not given) | -15.34 |
| O=C(c1ccc2c(c1)OCO2)N1CCCC(Nc2ccc(F)cc2)C1 (stereo not given) | 47.67 |
| Cc1nn(C)c(Cl)c1C1CCCN1C(=O)c1cnccn1 (stereo not given) | 3.86 |
| Cc1cnn(C2CN(CC(=O)N(C)Cc3ccc(C)o3)C2)c1 | 62.51 |
| CCc1nc(CN(C)C2CCN(CCNS(=O)(=O)CC)C2)no1 (stereo not given) | 20.71 |
| CS(=O)(=O)c1nccn1Cc1ccc(OC(F)F)cc1 | -35.45 |
| COc1ccc(F)c(CN2CCC(c3cc(O)nc(C)n3)C2)c1 (stereo not given) | 25.87 |
| Cc1cc(C)c2cc(CNC3CCCCC3)c3nn(C)c(=O)n3c2c1 | 14.26 |
